The record followed here is PubChem BioAssay.

Unmarked numbers belong to inactive results. How the calls were made is not given here.

In the test the target is Pantothenate synthetase (Mycobacterium tuberculosis (strain ATCC 25618 / H37Rv)) (UniProt P9WIL5). The test can be described thus: Recombinant Mtb pantothenate synthetase (PanC) inhibitors, coupled enzyme, confirmatory (AID 375).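 Further: 0% = full reaction with vehicle and 100% = no enzyme background.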 To be noted: coupled enzyme assay; at 10 µM, stronger effect = higher value.
Sequence of Pantothenate synthetase (Mycobacterium tuberculosis (strain ATCC 25618 / H37Rv)) (P9WIL5 whole entry, looked up): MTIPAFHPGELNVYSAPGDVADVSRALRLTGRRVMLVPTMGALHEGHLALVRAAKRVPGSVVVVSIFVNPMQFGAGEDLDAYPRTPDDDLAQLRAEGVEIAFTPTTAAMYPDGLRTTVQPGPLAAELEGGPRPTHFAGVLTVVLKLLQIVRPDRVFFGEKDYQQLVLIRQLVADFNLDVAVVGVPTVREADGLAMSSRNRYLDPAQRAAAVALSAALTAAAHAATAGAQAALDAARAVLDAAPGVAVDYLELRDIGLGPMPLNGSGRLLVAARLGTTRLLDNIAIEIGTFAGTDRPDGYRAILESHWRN
As usually defined, the inhibition is the share of the control response that was lost under treatment. Turning to `CC(C)C(c1nnnn1C1CCCC1)N1CCCc2ccccc21` (configuration not stated), the inhibition is 0%.

`O=C(Nc1nnc(CCN2CCCCC2)s1)C1CCCCC1`: the inhibition was 0%.

Consider `Cc1c(C(=O)NC2CC2)oc2ccc(S(=O)(=O)N3CCCCCC3)cc12`, for which the inhibition is 0%.

Take `Cc1ccc(S(=O)(=O)N2CCN(C(=O)c3cc(=O)[nH]c4ccccc34)CC2)c(C)c1`: the inhibition was 3%.

For `CCOC(=O)Cc1csc(NC(=O)CSc2nnc(C(C)C)n2CC)n1`, the inhibition is 0%.

As to `CCc1nnc(NC(=O)C2CCN(c3nccc(C)n3)CC2)s1`, the inhibition is 8%.

For the compound `CCN(CC)CCOC(=O)C(c1ccccc1)c1ccccc1`, the inhibition is 0%.

Regarding `CCOc1ccc(NC(=O)C2CC(=O)N(C(C)C)C2)cc1` (configuration not stated), the inhibition is 2%.

As for `CC(=O)N[C@@H](CS)C(=O)O`, the inhibition was 0%.

Consider `COc1cc(-c2noc(-c3cccc(Cl)c3)n2)cc(OC)c1OC`, for which the inhibition is 0%.

Turning to `CN(C#N)c1nc(N2CCOCC2)nc(N2CCOCC2)n1`, the inhibition is 1%.

For `Cc1cc(-c2ccc(F)cc2)nc2cc(C(N)=O)nn12`, the inhibition is 0%.

Take `CCn1ncc(C2=NOC(C(=O)Nc3ccc4c(c3)OCO4)C2)c1C` (configuration not stated): the inhibition is 0%.

As for `CCOc1ccccc1CN1C(=O)c2ccccc2C1C(=O)NCC1CCCO1` (configuration not stated), the inhibition was 11%.

Regarding `O=C1C2C3C=CC(C3)C2C(=O)N1CNc1ccc(O)cc1` (configuration not stated), the inhibition is 3%.

`Cc1nnc2n(-c3ccc(Cl)cc3)c(=O)c3c4c(sc3n12)CN(C)CC4`: the inhibition is 3%.

`CCC(Sc1nc2sc(C(=O)OC)c(C)c2c(=O)n1N)C(=O)NCC1CCCO1` (configuration not stated): the inhibition is 4%.
